Compound activity (PubChem BioAssay)
TLR9-MyD88 inh: blocks human TLR9 binding to MyD88 | Q9NR96+Q99836 | CHO BLA complementation TLR9-MyD88, CCF4 FRET ratio | inhibition, % at 4.98 µM | 340,000 compounds, 0.21% hits | AID 504734;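 active means inhibition above the mean over all tested compounds plus 3 SD, cut at about 21% in these data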
NOD2 RIPK2 PPI: blocks binding of human NOD2 to RIPK2; O43353; CHO BLA complementation NOD2-RIPK2, CCF4 ratio; inhibition, % at 4.98 µM; 360,000 compounds, 0.38% hits; in the data active means inhibition above about 21%
HSF1 inhib: HSF1 inhibition; AID 2098; 300,000 compounds, 0.77% hits; activity change, negative = inhibition, % at 7.5 µM (by protocol); NIH3T3-HGL HSE-luciferase, MG132-induced, luminescence 8 h; hits give low values;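 active means more than half of replicate wells show activity change below -50%, luminescence cut by over half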;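 further: luciferase reports HSF-1 transcriptional activity via heat shock element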
HSF1 activator: increases HSF-1 driven luciferase reporter signal; 300,000 compounds, 1.7% hits; activation, % at 9 µM; NIH3T3-HGL HSF-1 luciferase reporter, MG132, 8 h; 100% = twice DMSO control signal; AID 504408;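 active means mean replicate activation of at least 50% with a set share of replicates each reaching 50%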
TLR4-MyD88 BLA: blocks binding of human TLR4 to MyD88; AID 861; 200,000 compounds, 0.18% hits; inhibition, % at 8.4 µM; HeLa CL3-4 TLR4/MyD88 BLA complementation, FRET ratio; O00206+Q99836; in the data active means inhibition above about 25%
Hits are given with their value. An excerpt weighted towards active compounds, which were near 2.4% of everything screened.

COc1cccc(C(=O)Nc2cccc(SC)c2)c1 was read as TLR9-MyD88 inh inactive, NOD2 RIPK2 PPI inactive, HSF1 inhib inactive, HSF1 activator 62 and TLR4-MyD88 BLA inactive.
COc1ccc(CNC(=O)C(c2ccc(C)o2)N(C(=O)c2snc(C(N)=O)c2N)c2ccccc2OC)cc1 (centres undefined) was read as TLR9-MyD88 inh inactive, NOD2 RIPK2 PPI inactive, HSF1 inhib inactive and HSF1 activator 58.
`Cc1ccc(S(=O)(=O)Oc2ccccc2/C=N/N=C(N)N)cc1` gave TLR9-MyD88 inh inactive, NOD2 RIPK2 PPI inactive, HSF1 inhib inactive, HSF1 activator inactive and TLR4-MyD88 BLA inactive.
`O=C(O)CSc1nnnn1-c1ccc2c(c1)OCCO2` gave TLR9-MyD88 inh inactive, NOD2 RIPK2 PPI inactive, HSF1 inhib inactive, HSF1 activator 70 and TLR4-MyD88 BLA inactive.
For Cc1c(C(=O)Nc2ccc(Nc3ccccc3)cc2)cccc1[N+](=O)[O-] the results were TLR9-MyD88 inh inactive, NOD2 RIPK2 PPI inactive, HSF1 inhib inactive and HSF1 activator inactive.
For OC(CNCC#Cc1ccccc1)c1ccccc1 (centres undefined) the results were TLR9-MyD88 inh inactive, NOD2 RIPK2 PPI inactive, HSF1 inhib inactive, HSF1 activator inactive and TLR4-MyD88 BLA inactive.
Screening Cc1ccccc1OCC(=O)OCC(=O)NCCc1ccccc1 returned TLR9-MyD88 inh inactive and NOD2 RIPK2 PPI inactive.
C[C@@H]1CN([C@@H](C)CO)C(=O)c2cc(NC(=O)C3CCCCC3)ccc2O[C@@H](C)CCCCO[C@@H]1CN(C)C(=O)CCCN(C)C was read as TLR9-MyD88 inh inactive and NOD2 RIPK2 PPI inactive.
`O=C(NCCNc1ccc(Cl)cc1[N+](=O)[O-])c1ccccc1F` gave TLR9-MyD88 inh inactive, NOD2 RIPK2 PPI inactive, HSF1 inhib inactive and HSF1 activator 51.
For c1ccc(SCc2nc(-c3ccncc3)no2)cc1 the results were TLR9-MyD88 inh inactive, NOD2 RIPK2 PPI inactive, HSF1 inhib inactive, HSF1 activator 72.6 and TLR4-MyD88 BLA inactive.
For CCN(Cc1ccccc1)S(=O)(=O)c1ccc(F)cc1 the results were TLR9-MyD88 inh inactive, NOD2 RIPK2 PPI inactive, HSF1 inhib -62 and HSF1 activator inactive.
COc1ccc(-c2cc(-c3ccc(Cl)cc3)n[nH]2)c(O)c1 was read as TLR9-MyD88 inh inactive, NOD2 RIPK2 PPI inactive, HSF1 inhib inactive and HSF1 activator 93.7.
For Nc1c(C(=O)c2ccc(Br)cc2)oc2ccccc12 the results were TLR9-MyD88 inh inactive, NOD2 RIPK2 PPI inactive, HSF1 inhib inactive, HSF1 activator inactive and TLR4-MyD88 BLA inactive.
O=C1c2ccccc2NC(c2cccc(F)c2)N1Cc1ccco1 (centres undefined) was read as TLR9-MyD88 inh inactive, NOD2 RIPK2 PPI inactive, HSF1 inhib inactive, HSF1 activator inactive and TLR4-MyD88 BLA inactive.
Screening c1ccc(-c2csc(Nc3ccccn3)n2)cc1 returned TLR9-MyD88 inh inactive, NOD2 RIPK2 PPI inactive, HSF1 inhib inactive and HSF1 activator 82.
For CN(C)c1ccc2nc3c(=O)[nH]c(=O)nc-3n(CC(O)C(O)C(O)CO)c2c1 (centres undefined) the results were TLR9-MyD88 inh inactive, NOD2 RIPK2 PPI inactive, HSF1 inhib inactive and HSF1 activator inactive.
Screening Cc1cccc(-c2noc(CCC(=O)NCCc3ccccc3)n2)c1 returned TLR9-MyD88 inh inactive, NOD2 RIPK2 PPI inactive, HSF1 inhib inactive and HSF1 activator inactive.
Cc1cc2oc(=O)cc(CN3CCN(c4ccc(Cl)c(Cl)c4)CC3)c2cc1Cl was read as NOD2 RIPK2 PPI inactive.
NCCCC(=O)O was read as TLR9-MyD88 inh inactive, NOD2 RIPK2 PPI inactive, HSF1 inhib -70, HSF1 activator inactive and TLR4-MyD88 BLA inactive.
For CCCCNC(=O)c1onc(CSc2cccc(Cl)c2)c1C(=O)O the results were TLR9-MyD88 inh inactive, NOD2 RIPK2 PPI inactive, HSF1 inhib -68.5, HSF1 activator inactive and TLR4-MyD88 BLA inactive.
COc1ccc(-c2cc(-c3ccccc3O)[nH]n2)cc1OC was read as TLR9-MyD88 inh inactive, NOD2 RIPK2 PPI inactive, HSF1 inhib inactive, HSF1 activator 106.0 and TLR4-MyD88 BLA inactive.
Screening CCOc1cc(/C=C/C(=O)c2ccc(O)cc2)ccc1OCC(=O)N(C)C returned TLR9-MyD88 inh inactive, NOD2 RIPK2 PPI inactive, HSF1 inhib inactive, HSF1 activator inactive and TLR4-MyD88 BLA inactive.
For COc1ccccc1Cc1c(C2CCCCC2)nc2ccc(Cl)cn12 the results were NOD2 RIPK2 PPI inactive.
COC(=O)Cn1c(=O)c2c(nc3n2CC(C)CN3CCc2ccccc2)n(C)c1=O (centres undefined) was read as TLR9-MyD88 inh inactive, NOD2 RIPK2 PPI inactive, HSF1 inhib inactive and HSF1 activator 63.1.
